SMILES strings stand for the structures. This is part of a sample that, as a whole, favours compounds with a hit. Of some 83,000 tested, about 20% had one in any assay.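 A percent growth of 40 corresponds to 60% growth inhibition; 0 means no net growth; -100 means all cells died. Active threshold: below 10.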 A number with no mark means an inactive call. Calls of active or inactive are those of the source.

Test systems include K-562 leukemia; MALME-3M melanoma; MDA-MB-231 breast; RXF 393 renal; SF-268 CNS; SF-295 CNS; SF-539 CNS; UACC-257 melanoma; M14 melanoma; HCT-15 colon; HT29 colon; SNB-75 CNS; SNB-19 CNS; U251 CNS; PC-3 prostate; SK-MEL-5 melanoma; UACC-62 melanoma; LOX IMVI melanoma; SK-MEL-28 melanoma; SK-MEL-2 melanoma.
Experiment in all cases: NCI-60 one-dose screen, 48 h (100 = growth as untreated, 0 = no growth, -100 = all killed)
What all share (settings): 10 µM unless noted

`CCCCN1C(=O)/C(=c2\sc3n(c2=O)C2C(NN=3)N(CC)C(=O)N2CC)c2cc(Cl)ccc21` (stereo not given): the growth was 25.3% in the assay on K-562 leukemia; 73.9% in the assay with MALME-3M melanoma; 58.3% in the assay with MDA-MB-231 breast; 77% in the assay on RXF 393 renal; 75.4% in the assay with SF-268 CNS; 62.3% in the assay on SF-295 CNS. The growth in the assay with SF-539 CNS is 59.4%; with UACC-257 melanoma, 89.4%; in the assay on M14 melanoma, 70.3%; in the assay on HCT-15 colon, 43.9%; with HT29 colon, 88.4%; with SNB-75 CNS it was 69.1%. In addition, the growth with SNB-19 CNS was 90.8%; in the assay on U251 CNS, 65.4%; with PC-3 prostate, 71.2%; in the assay on SK-MEL-5 melanoma it was 66%; with UACC-62 melanoma, 47.5%; in the assay with LOX IMVI melanoma, 75.6%. In addition, the growth in the assay on SK-MEL-28 melanoma is 72.1%; with SK-MEL-2 melanoma it was 79.9%.

In the case of `Clc1ccc(Cc2nnc3sc(-c4cccnc4)nn23)cc1`, the growth in the assay on K-562 leukemia is 87.1%; in the assay with MALME-3M melanoma it was 108%; in the assay with MDA-MB-231 breast it was 93.6%; in the assay with RXF 393 renal, 85.9%; in the assay on SF-268 CNS, 96.4%; in the assay with SF-295 CNS, 99.9%. For the same compound, the growth with SF-539 CNS is 92.5%; with UACC-257 melanoma, 109%; in the assay on M14 melanoma, 106%; with HCT-15 colon, 99.6%; in the assay with HT29 colon it was 102%; in the assay on SNB-75 CNS, 94.4%. Further, the growth was 93.3% in the assay with SNB-19 CNS; 99% in the assay with U251 CNS; 101% with PC-3 prostate; 96.4% with SK-MEL-5 melanoma; 91.1% in the assay with UACC-62 melanoma; 96.7% in the assay on LOX IMVI melanoma. The growth with SK-MEL-28 melanoma was 109%; in the assay with SK-MEL-2 melanoma, 113%.

Take `COc1ccc(/C=C/C(=O)c2ccc(NC(=O)CSc3nnc(-c4ccc5nc(-c6ccc(Cl)cc6)[nH]c5c4)o3)cc2)cc1`: the growth is 87.3% with K-562 leukemia; 93.5% in the assay with MALME-3M melanoma; 98.4% in the assay with MDA-MB-231 breast; 107% in the assay with RXF 393 renal; 114% with SF-268 CNS; 100% with SF-295 CNS. The growth is 94.3% in the assay on SF-539 CNS; 110% in the assay on UACC-257 melanoma; 106% in the assay with M14 melanoma; 94.9% with HCT-15 colon; 106% in the assay on HT29 colon; 98.5% in the assay on SNB-75 CNS. In addition, the growth is 106% in the assay with SNB-19 CNS; 96% in the assay with U251 CNS; 82.5% in the assay on PC-3 prostate; 89.7% in the assay on SK-MEL-5 melanoma; 83.8% in the assay with UACC-62 melanoma; 6.79% (active) in the assay on LOX IMVI melanoma. Moreover, the growth in the assay on SK-MEL-28 melanoma is 113%; in the assay with SK-MEL-2 melanoma, 111%.

With `CN(C)CCCNc1c2ccc(Cl)cc2nc2c1oc1ccc(Cl)cc12`, the growth in the assay with K-562 leukemia is -6.56% (active); in the assay on MALME-3M melanoma, 49.4%; in the assay on MDA-MB-231 breast, -60.9% (active); with RXF 393 renal, -80.8% (active); in the assay on SF-268 CNS, 43.8%; with SF-295 CNS, -66.9% (active). Moreover, the growth in the assay on SF-539 CNS is -85.8% (active); in the assay with UACC-257 melanoma it was 94.5%; in the assay on M14 melanoma it was -75.6% (active); in the assay on HCT-15 colon it was -42.4% (active); in the assay on HT29 colon, -45.6% (active); in the assay with SNB-75 CNS, 45.2%. The growth was 38.2% with SNB-19 CNS; -50.9% (active) in the assay on U251 CNS; -24.1% (active) with PC-3 prostate; 77.1% with SK-MEL-5 melanoma; 12.6% in the assay with UACC-62 melanoma; -93.7% (active) in the assay with LOX IMVI melanoma. In addition, the growth in the assay with SK-MEL-28 melanoma is 72.5%; in the assay with SK-MEL-2 melanoma, 127%.

For the compound `Cc1cccc2sc(/N=C(\N)C(Cl)(Cl)Cl)nc12`, the growth with K-562 leukemia was 100%; in the assay on MALME-3M melanoma, 102%; in the assay on MDA-MB-231 breast, 96.2%; with RXF 393 renal, 120%; in the assay with SF-268 CNS it was 94.5%; in the assay with SF-295 CNS it was 94.4%. The growth in the assay on SF-539 CNS was 99.4%; in the assay with UACC-257 melanoma it was 104%; in the assay with M14 melanoma it was 101%; in the assay with HCT-15 colon, 102%; in the assay on HT29 colon it was 105%; in the assay with SNB-75 CNS it was 81.6%. Also, the growth with SNB-19 CNS is 90.3%; in the assay on U251 CNS it was 95.1%; in the assay on PC-3 prostate, 103%; in the assay with SK-MEL-5 melanoma, 99.6%; with UACC-62 melanoma it was 97.6%; with LOX IMVI melanoma it was 113%. Moreover, the growth is 112% in the assay with SK-MEL-28 melanoma and 118% with SK-MEL-2 melanoma.

Turning to `COc1ccc2[nH]cc(-c3cc(N)n4nc(-c5c[nH]c6ccc(OC)cc56)cc4n3)c2c1`, the growth with K-562 leukemia was -35.5% (active); in the assay on MALME-3M melanoma it was -68.4% (active); with MDA-MB-231 breast it was -12.6% (active); in the assay with RXF 393 renal it was -50.6% (active); with SF-268 CNS it was -30% (active); in the assay with SF-295 CNS, 25.2%. In addition, the growth in the assay with SF-539 CNS was -89.7% (active); in the assay with UACC-257 melanoma it was -21.8% (active); in the assay on M14 melanoma, -78.3% (active); in the assay on HCT-15 colon it was 1.36% (active); with HT29 colon it was -56.1% (active); with SNB-75 CNS, 106%. Besides, the growth was 78.6% in the assay with SNB-19 CNS; -87.6% (active) in the assay on U251 CNS; 5.09% (active) with PC-3 prostate; 3.11% (active) in the assay on SK-MEL-5 melanoma; -53.4% (active) with UACC-62 melanoma; -63.9% (active) with LOX IMVI melanoma. Further, the growth is -69.4% (active) with SK-MEL-28 melanoma and 72.5% in the assay with SK-MEL-2 melanoma.

Turning to `CC(C)(C)OC(=O)N1C(=O)c2c(c3c4ccccc4[nH]c3c3ccc4ccccc4c23)C1=O`, the growth in the assay on K-562 leukemia was 42.2%; with MALME-3M melanoma it was 48.1%; with MDA-MB-231 breast, 66.8%; in the assay on RXF 393 renal, 59%; in the assay with SF-268 CNS, 63.3%; in the assay on SF-295 CNS it was 50.2%. Besides, the growth in the assay with SF-539 CNS is 62.1%; in the assay on UACC-257 melanoma, 77.2%; in the assay on M14 melanoma, 37.3%; in the assay with HCT-15 colon, 51.6%; with HT29 colon it was 51.6%; in the assay with SNB-75 CNS it was 79.5%. The growth in the assay on SNB-19 CNS is 97.2%; in the assay with U251 CNS, 58.8%; in the assay on PC-3 prostate, 42.8%; with SK-MEL-5 melanoma it was 60.4%; in the assay on UACC-62 melanoma, 60.3%; in the assay on LOX IMVI melanoma it was 57.5%. The growth in the assay with SK-MEL-28 melanoma was 63.2%; with SK-MEL-2 melanoma, 42.7%.

Values taken from PubChem BioAssay (NCI).
